Test results: ChEMBL document CHEMBL3988442, “University of Dundee, Small-Polar-MMV Screening Library” (2021)
Hit rate of the full screen: of about 48,000 compounds, about 13,000 (27%) showed an effect of 50% or more. The list shows a part of the results.

Tested on: Wolbachia pipientis
Experiment: Anti-Wolbachia Cell-Based Screen
Format: functional
Design: scale not given: in the data most compounds retested in dose-response had high values
Settings: 5 µM

Structure (SMILES)	Percent Effect
Cc1nc(N)ncc1C(=O)N1CCCC(CCc2ccccc2F)C1 (stereo not drawn)	102.1%
COc1cccc(-c2cc(-c3nc(CN4CCN(C)CC4)no3)[nH]n2)c1	0.4618%
CC(=O)N1CCN(Cc2cccs2)CC2(CC(=O)N(C)C2)C1.O=C(O)C(F)(F)F (stereo not drawn)	101.6%
O=C(NCc1nncn1C1CC1)C1(c2ccc(F)cc2)CCOCC1	7.233%
Cc1ccoc1-c1nnc(CNCC2CCCN2c2cccnn2)o1 (stereo not drawn)	10.61%
O=C(c1ccc(CN2CCCC2)cc1)N1CCCC(n2cccn2)C1 (stereo not drawn)	0.6704%
O=C(O)[C@@H]1CN(C(=O)c2ccc(Cl)cc2)C[C@H]1c1cccc(F)c1	111.8%
Cc1nn(C)c(C)c1C1CCCN1Cc1nc(N)c2ccccc2n1 (stereo not drawn)	120.3%
Cn1cnnc1C1CCCN(C(=O)Cc2ccc3c(c2)OCCO3)C1 (stereo not drawn)	17.9%
Cc1cccc(CN2CCC3(CCCN(C(=O)c4ccoc4)C3)C2=O)n1.O=C(O)C(F)(F)F (stereo not drawn)	1.474%
CC1(C)CC1C(=O)NS(=O)(=O)Cc1cc(-c2ccccc2)no1 (stereo not drawn)	-6.027%
Cc1ccc(N2CCC(NCc3cnc(C4CCC4)s3)CC2)nc1	10.22%
COc1ccc(N2CCN(Cc3nc(CSC)no3)C(C)C2=O)cc1 (stereo not drawn)	106.8%
CC(C)(CO)Nc1cc(-c2cn[nH]c2)ncn1.Cl	116.8%
Cc1nc(CN2CCC(CNC(=O)C3CCOC3)CC2)oc1C (stereo not drawn)	-1.518%
CN(C)C(=O)Cc1ccccc1NCc1cccc(F)c1F	-19.09%
CN1CC2(CCCN(c3cnccn3)C2)OC1=O (stereo not drawn)	1.527%
CSc1ccc(CN2C[C@@H]3CC[C@@](O)(c4ccc(C)cn4)[C@@H]3C2)cc1	135.2%
Cc1cc(C(F)(F)F)nn1CCNC(=O)C(C)n1ccnc1C(C)C (stereo not drawn)	0.9025%
Cl.Cl.O=C(NCc1cncc2c1CCN(Cc1ccc(F)cc1)C2)C1CC1	-3.295%
COC(=O)N1CCC(Oc2ccc(C(=O)NCCN(C)C)cc2Cl)CC1	19.93%
CN(C)S(=O)(=O)N1CC[C@]2(C[C@H](OCc3ccccn3)CO2)C1.O=C(O)C(F)(F)F	14.62%
O=C(CC1CCN(CCc2ccccc2)CC1)NC1CCOCC1	134.1%
Cc1cccc(CN2CCc3onc(CO)c3C2)n1.O=C(O)C(F)(F)F	107.8%
COc1cccc(N2CC3(CCN(Cc4nccn4C)C3)CC2=O)c1.O=C(O)C(F)(F)F (stereo not drawn)	13.06%

Structure (SMILES)	Percent Effect
CN(C)C(=O)c1nc(-c2ccc(S(C)(=O)=O)cc2)c2cnccn12	107.6%
O=C(NCc1csc(Br)c1)Nc1cn[nH]c1	91.45%
Cc1nc2c(c(N(C)Cc3ccccc3-n3cccn3)n1)CCNCC2	14.94%
COC(=O)C(NC(=O)CCc1ccco1)c1cc(F)ccc1F (stereo not drawn)	117.5%
CCCC1(NC(=O)C(c2ccc(F)cc2)N(C)C)CC1 (stereo not drawn)	19.19%
N#Cc1cccc(CN2C[C@H](NC(=O)C3CC3)[C@H]3OCCC[C@H]32)c1.O=C(O)C(F)(F)F	100.2%
Cc1cnn(CCC(=O)N2CCC3(CCC(=O)N(CC4CC4)C3)CC2)c1	86.63%
Cc1c[nH]c(C2CCCN(C(=O)CCc3c(C)n[nH]c3C)C2)n1 (stereo not drawn)	139.5%
CCc1cnc(NCC(c2cccnc2)N2CCOCC2)nc1 (stereo not drawn)	1.67%
Cc1cc2ccccc2n1CCC(=O)N1CCCC1Cn1cccn1 (stereo not drawn)	-4.808%
COC1CCN(S(=O)(=O)N2C[C@H](c3ccccc3)[C@@H](N)C2)CC1	-9.837%
CSCC(=O)N1CCC(c2nccn2Cc2cscn2)CC1	-14.72%
Cc1nc(-c2c(C)noc2C)cc(C2CCN(S(=O)(=O)N(C)C)CC2)n1	103.8%
CNC(=O)c1c(C)cccc1NCc1noc(C2CC2)n1	-16.59%
CC(C)OCCN(Cc1cccc(O)c1)C1CCC(O)CC1 (stereo not drawn)	-9.741%
Cc1ccc(CN2CCS(=O)(=O)C(C)(C)C2)cc1C	113.6%
CCN(CC)C(CNCc1ccc(OC)c(F)c1)c1ccco1 (stereo not drawn)	3.453%
CSc1ncc(CN2CC(Oc3c(C)cccc3C)C2)cn1	-6.082%
O=C(CC1=CCCCC1)Nc1ccc(CN2C(=O)CCC2=O)cc1	-15.48%
Cc1cc(C(=O)N2CCCC2Cn2nc(C)cc2C)on1 (stereo not drawn)	-0.3102%
COc1cc(C(=O)N2CC(Oc3ccccc3Cl)C2)ccn1	-4.351%
CCS(=O)(=O)N1CCc2ccc(NC(=O)Nc3ccccc3C)cc21	122.8%
c1csc(CNCC2COCc3c(-c4ccsc4)nnn3C2)n1 (stereo not drawn)	-12.98%
CC(NC(=O)NCc1cccc(CN2CCCC2)c1)c1nccs1 (stereo not drawn)	-2.261%
O=C(NCc1ccccc1OCCO)Nc1ccc2c(c1)CCC2	17.01%

Structure (SMILES)	Percent Effect
COc1ccccc1CCNC(=O)N1CCCC(c2nncn2C)C1 (stereo not drawn)	0.4535%
CC(O)C1CCN(C(=O)CCOc2ccccc2F)CC1 (stereo not drawn)	86.99%
Cc1ccccc1C(C)NC(=O)Cc1c(C)nc2cc(=O)[nH]n2c1C (stereo not drawn)	-0.7333%
Cc1ccc(CC(NC(=O)Cn2cnnn2)c2ccccn2)cc1 (stereo not drawn)	13.96%
Cc1nc(C(NC(=O)C2CCCC2)c2ccccc2F)no1 (stereo not drawn)	-17.79%
O=S(=O)(N1CCCCCC1)N1CCc2sccc2C1	4.086%
CC(O)CN1CCC(CN(C)Cc2ccc(C(N)=O)cc2)CC1 (stereo not drawn)	3.378%
CCCC(=O)N(CCCN1CCOCC1)c1nc2c(C)ccc(Cl)c2s1.Cl	32.82%
Cc1ccc(CSc2nc(N)cc(NCCS(=O)(=O)N(C)C)n2)cc1	94.01%
O=C(NCCCn1cccn1)c1csc2c1CCCC2	-1.067%
CCc1noc(CS(=O)(=O)CC=C(C)C)n1	-4.555%
CCc1cc(C(=O)N[C@H]2CN(CCS(C)(=O)=O)C[C@@H]2C2CC2)[nH]n1	-10.24%
CCOc1ccc(SCCS(=O)(=O)CC)cc1	102.3%
Cc1cnc(CN(C)C2CCN(CC(=O)Nc3nncs3)C2)o1.O=C(O)C(F)(F)F (stereo not drawn)	3.209%
Cc1cccnc1C(=O)N1CCC(Cc2cnc3[nH]ccc3c2)CC1	75.79%
CC(C)Oc1ncccc1CNC(=O)N1CCOCC1	12.39%
Cc1noc(C)c1CNC(=O)Nc1ccc(N2CCSCC2)cc1	101.4%
Cc1ccc(CCNc2nc(-c3ccncc3)nc3c2CCNCC3)o1	-0.1721%
O=C(CSc1ccccn1)N1C[C@H]2CC[C@@H]1CN(Cc1cscn1)C2	3.579%
Cc1cnc(C(=O)N2C[C@@H]3CN(CC4CCCC4)CCO[C@@H]3C2)cn1.O=C(O)C(F)(F)F	-8.351%
CC(C)c1ccc(S(=O)(=O)Cc2nc(N)nc(N(C)C)n2)cc1	13.19%
O=C(C1CC1)N1CCC[C@]2(C[C@@H](OCc3ccncc3)CO2)C1.O=C(O)C(F)(F)F	6.09%
Nc1nnc(CCNc2ncnc3c2CCN(C(=O)C2CC2)C3)s1	-2.758%
O=C(c1ccco1)N1CCCC2(CCN(CCN3CCCC3)C2=O)C1 (stereo not drawn)	0.2637%
Cc1noc(C)c1CN1CCn2cc(CNc3ccccn3)nc2C1.O=C(O)C(F)(F)F.O=C(O)C(F)(F)F	109%

Structure (SMILES)	Percent Effect
CCOCc1nc2c(c(N(C)Cc3ccsc3)n1)CCNCC2	-15.95%
CC(C)c1nnc2sc(CC3CCS(=O)(=O)CC3)nn12	-25.36%
CC(=O)N1CCCN(Cc2ccon2)c2ccccc21	1.908%
Cc1cc(N2CCCN(CCc3ccccc3)CC2)ccn1	5.317%
Cc1oncc1C(=O)NCc1cc(=O)n2c(n1)CN(C)CCC2.O=C(O)C(F)(F)F	-6.613%
Cn1cc(-c2ccnc(NCC3CC3)n2)cn1	-5.433%
CC(C)NCc1cc2n(n1)CCN(C1CCCCC1)C2	-9.171%
CSCC(=O)N1CCCC1c1noc(C2CC2)n1 (stereo not drawn)	7.079%
O=C(NC1CC1)C1CN(c2nc3ccccc3s2)CCN1 (stereo not drawn)	-6.534%
NC(=O)CN1CCC(OCc2ccc(Cl)c(Cl)c2)CC1	99.68%
CC(C(=O)NCCCn1ccnc1)n1cc(Br)cn1 (stereo not drawn)	2.347%
CCOc1cccc(CNC(=O)C(C)(C)C#N)c1OC(F)F	-15.69%
Cc1nnc(CN(C)Cc2ccc(C(=O)Nc3sccc3C#N)cc2)o1	8.936%
CCn1/c(=N/C(=O)CSCC(=O)Nc2nccs2)sc2ccccc21	6.405%
CN(C)C(=O)C1CCN(Cn2ccc(-c3ccc(F)cc3)n2)CC1	-0.7457%
CC(c1nc(C2CC2)no1)N(C)Cc1ccc2c(c1)OCCO2 (stereo not drawn)	0.3167%
CC(C)Cc1cc(C(=O)N2CCC(Oc3cccnc3)CC2)n(C)n1	-0.7222%
CN1CCN(Cc2cnn(-c3ccccc3Cl)c2)[C@H]2CS(=O)(=O)C[C@H]21	2.085%
C[C@]1(O)CN(Cc2ccc(C(=O)O)cc2)CC[C@@H]1Oc1cccc(F)c1	71.72%
O=C(O)C(F)(F)F.O=C(c1cc[nH]n1)N1CC[C@@H]2CN(Cc3ccncc3)S(=O)(=O)[C@@H]2CC1	-5.267%
Cc1cnn(CC2CCCN2CCCc2nc3ccccc3o2)c1 (stereo not drawn)	11.07%
CC(C)c1nc(CCN(C)C(=O)C2COc3ccccc3C2)no1 (stereo not drawn)	-22.02%
CCCN(Cc1ccccn1)Cc1ccccc1OC	8.723%
